Here are results for eight molecules from PubChem BioAssay (NCI).

Holding throughout (assay): NCI-60 one-dose screen, 48 h (100 = growth as untreated, 0 = no growth, -100 = all killed)
What all share (settings): 10 µM unless noted

The test system of experiment [1] is NCI-H23 lung.
The test system of experiment [2] is NCI-H226 lung.
For experiment [3], the system named is NCI-H322M lung.
For experiment [4], the system named is HOP-62 NSCLC.
Experiment [5] deals with NCI-H460 lung.
For experiment [6], the system named is HOP-92 NSCLC.
In experiment [7] the test system is NCI-H522 lung.
The test system of experiment [8] is A549/ATCC NSCLC.
The subject of experiment [9] is 786-0 renal.
Experiment [10] deals with COLO 205 colon.
The subject of experiment [11] is DU-145 prostate.
The subject of experiment [12] is K-562 leukemia.
The test system of experiment [13] is MALME-3M melanoma.
Experiment [14] has as its system MDA-MB-231 breast.
Experiment [15] has as its system RXF 393 renal.
In experiment [16] the test system is SF-268 CNS.
Experiment [17] relates to SF-295 CNS.
The subject of experiment [18] is SF-539 CNS.
Experiment [19] has as its system UACC-257 melanoma.
Experiment [20] relates to M14 melanoma.

Each structure is given as a SMILES string. About 83,000 compounds went through this panel and 20% of them were active in at least one assay; those are over-represented in the sample as a whole.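 Note: values are percent growth. 100 is the growth of untreated cells, values between 100 and 0 indicate rising inhibition; between -100 and 0 indicates cell death.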 Unmarked numbers belong to inactive results. Active and inactive are the calls of the source. How the source made its calls: active means growth percent below 10; inactive means the rest.

For the molecule `CCN(CC)CCCNc1cc(OC)cc2cccnc12`, the growth in experiment [1] is 99.3%; in experiment [2], 92.7%; in [3], 107%; in [4], 102%; in [5], 105%; in experiment [6] it was 124%. Moreover, the growth was 94.7% in [7]; 108% in experiment [8]; 102% in experiment [9]; 83.9% in experiment [10]; 105% in experiment [11]; 81.4% in experiment [12]. Also, the growth in experiment [13] is 133%; in experiment [14], 89.5%; in [15] it was 96.5%; in experiment [16], 96.5%; in experiment [17] it was 105%; in experiment [18], 101%. In addition, the figures for the growth in experiment [19] and in [20] were 107% and 127%, respectively.
For `CCCc1cc(CCC)n2nc(N)nc2n1`, the growth in experiment [1] was 103%; in [2], 94.8%; in experiment [3] it was 97.9%; in [4] it was 97.5%; in experiment [5] it was 110%; in experiment [6] it was 106%. Besides, the growth in [7] is 109%; in experiment [8], 112%; in experiment [9], 97.1%; in [10], 103%; in experiment [11] it was 117%; in [12], 121%. The growth was 116% in [13]; 125% in [14]; 102% in experiment [15]; 110% in experiment [16]; 96.4% in experiment [17]; 112% in [18]. The growth was 118% in [19] and 111% in [20].
On to `COc1ccc(N2C(=O)/C(=C/C(Cl)=C/c3ccc([N+](=O)[O-])cc3)SC2=S)cc1`, for which the growth is -1.85% (active) in experiment [1]; -31% (active) in [2]; 31.2% in [3]; -9.71% (active) in [4]; 0.356% (active) in [5]; -33.8% (active) in experiment [6]. Moreover, the growth in [7] was -42.5% (active); in experiment [8] it was -0.282% (active); in [9], -77.7% (active); in experiment [10] it was -36% (active); in [11], 5.02% (active); in [12], 0.935% (active). Also, the growth in experiment [13] is 26.4%; in experiment [14] it was 7.73% (active); in [15], -77.9% (active); in [16] it was 12.3%; in experiment [17], -32.1% (active); in experiment [18], -22.8% (active). Moreover, the growth was 48.2% in experiment [19] and 12.3% in [20].
Turning to `COc1nc2ccccc2cc1/C=[N+](\[O-])c1ccccc1`, the growth is 75.4% in [1]; 69.5% in experiment [2]; 86.5% in experiment [3]; 80.4% in experiment [4]; 99.6% in [5]; 64.4% in experiment [6]. Besides, the growth in experiment [7] was 82.7%; in [8] it was 94.8%; in experiment [9] it was 102%; in experiment [10], 108%; in experiment [11] it was 102%; in experiment [12], 13.5%. Moreover, the growth in [13] was 60.9%; in experiment [14], 57.5%; in experiment [15], 85.5%; in experiment [16], 65.5%; in [17], 93.5%; in experiment [18], 34.2%. Moreover, the growth in [19] was 93%; in [20] it was 39.6%.
As for `CCN(CC)CCOc1ccc(/C(=C(\C)Cc2ccc(OC)cc2)c2ccc(O)cc2)cc1`, the growth was 59.2% in [1]; 74.6% in experiment [2]; 54.5% in experiment [3]; 25.8% in experiment [4]; -36.4% (active) in experiment [5]; 2.96% (active) in [6]. Moreover, the growth in experiment [7] was -9.94% (active); in experiment [8], 19.4%; in experiment [9], -37.1% (active); in [10] it was -72.1% (active); in [11], 53.4%; in [12], -56.7% (active). Moreover, the growth in experiment [13] was -76.7% (active); in experiment [14] it was 24%; in experiment [15], 6.99% (active); in experiment [16] it was 47.9%; in experiment [17], -25.3% (active); in [18], -50.8% (active). In addition, the growth is -62.9% (active) in experiment [19] and -77.3% (active) in [20].
In the case of `Cc1c(Cl)cccc1NC(=O)c1sc2nc3c(cc2c1N)CCCC3`, the growth in experiment [1] was 58.9%; in experiment [2], 69.3%; in [3], 74.2%; in [4], 25.2%; in [5], 12.9%; in experiment [6], 25.6%. The growth in experiment [7] was 4.4% (active); in experiment [8], 39.1%; in experiment [9], 29.8%; in [10], 22.1%; in [11], 39.9%; in experiment [12], 13.7%. Besides, the growth was 67.7% in [13]; 49.5% in experiment [14]; 40% in [15]; 49.3% in [16]; 8.07% (active) in experiment [17]; 4.43% (active) in experiment [18]. In addition, the growth in experiment [19] was 37.7%; in [20] it was 25.3%.
As for `COc1ccc(-c2nc3cc(C(=O)NC4CCCCC4)ccc3n2C2CCCCC2)cc1`, the growth in [1] was 92.5%; in experiment [2], 115%; in [3] it was 85.8%; in experiment [4], 101%; in experiment [5], 86.2%; in experiment [6], 121%. Further, the growth in experiment [7] was 73.5%; in experiment [8], 89.4%; in [9], 88.3%; in [10] it was 73.6%; in experiment [11], 99.7%; in experiment [12], 49.5%. Besides, the growth in [13] was 95.8%; in experiment [14] it was 101%; in experiment [15], 100%; in experiment [16], 91.7%; in experiment [17], 78.3%; in experiment [18], 88%. The growth in experiment [19] was 104%; in experiment [20], 88.7%.
Regarding `CSc1nc(N)c2c(n1)NC(c1ccccc1)C1CCc3ccccc3C1=N2` (stereo not given), the growth in [1] was 39.4%; in [2], 77.6%; in experiment [3], 112%; in [4], 64.4%; in experiment [5] it was 57.3%; in [6], 51.2%. Moreover, the growth is 45.9% in experiment [7]; 72.2% in experiment [8]; 69.2% in [9]; 78.6% in experiment [10]; 74.5% in [11]; 47.7% in experiment [12]. The growth in [13] was 113%; in [14], 71.9%; in [15], 84.4%; in [16], 60.1%; in [17], 41.7%; in experiment [18], 102%. In addition, the figures for the growth in experiment [19] and in [20] were 88.7% and 55.7%, respectively.
